# Results: PubChem BioAssay (EPA / NIEHS)
# Inconclusive results are not listed. Activity calls are given as the source filed them. The calls were made as follows, unless noted: active = hit-call score of the fitted dose curve at least 0.9, where 1 is the maximum; inconclusive = response in the unintended direction; inactive = score below 0.9.
# Key:
# [1] = test system: Thyroperoxidase (TPO), gene 54314; test: CCTE_Simmons_AUR_rTPO: CCTE's Amplex UltraRed Assay for Thyroperoxidase (TPO) Inhibition, Simmons Lab (AID 2283662);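 as to AC50: potency for loss of signal meaning inhibition of peroxidase activity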
# In short: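 Rat thyroid microsomes (5 ug protein) with 25 uM Amplex UltraRed and 300 uM H2O2 in 200 mM phosphate buffer, 30 min at 37C in dark; fluorescence 544/590 nm. Eight concentrations, 5 nM–87.5 uM final, 0.5% DMSO, triplicate biological replicates.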
# [2] = CCTE_Simmons_CellTiterGLO_HEK293T: Viability Assessment in CCTE's Assays for Thyroperoxidase (TPO) Inhibition, Simmons Lab (AID 2283665);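 as to AC50: cells exposed to compound for 24 h before readout; actives reduce ATP signal below DMSO vehicle meaning cytotoxicity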
# In short: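 HEK293T, 10 000 cells/well, DMEM + 1% FBS; 8-pt titration 5 nM–87.5 uM [final], 0.5% DMSO; 24 hr, 37C, 5% CO2; CellTiter-Glo luminescence; n=3 biological replicates.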
# [3] = Tanguay_ZF_120hpf_TR_legacy: (Legacy) Oregon State University Tanguay Lab 120 Hour Post-fertilization zebrafish Assay for Touch Response (AID 2283667)
# In short: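 Tropical 5D wild-type zebrafish embryos statically exposed to 120 hpf at 28°C, sealed and dark-covered, 0.64% DMSO final; touch response scored as present/absent by brightfield microscopy at 120 hpf. Trimethyltin chloride 5 uM positive control; dead embryos not scored.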
# [4] = STM_H9_OrnithineISnorm_perc: Stemina devTOX quickPredict H9 human embryonic stem cell (hESC)-based Assay for Ornithine (ORN) Metabolite Biomarker, Normalized (AID 2283712; active = hit-call score of the fitted dose curve at least 0.9, where 1 is the maximum; inactive = score below 0.9;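 also: ornithine released into spent medium during last day measured by mass spectrometry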)
# In short: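 H9 human embryonic stem cells kept pluripotent receive test chemical over 72 h, refreshed daily by media exchange. Media from the closing 24 h is deproteinized and analysed by UPLC-HRMS on an amide column; ornithine signal is scaled to labelled standard and vehicle.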
# [5] = STM_H9_CystineISnorm_perc: Stemina devTOX quickPredict H9 human embryonic stem cell (hESC)-based Assay for Cystine (CYSS) Metabolite Biomarker, Normalized (AID 2283713; active = hit-call score of the fitted dose curve at least 0.9, where 1 is the maximum; inactive = score below 0.9)
# In short: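 H9 hESC, pluripotent; compound 72h, re-dosed q24h with medium change. Last-24h medium → 40% acetonitrile deproteinization → UPLC-HRMS. CYSS area / C13-CYSS standard, then % of 0.1% DMSO median.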
# [6] = STM_H9_OrnCyssISnorm_ratio: Stemina devTOX quickPredict H9 human embryonic stem cell (hESC)-based Assay for Ornithine (ORN):Cystine (CYSS) Ratio (AID 2283714)
# In short: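 Undifferentiated H9 hESCs exposed 72 h, media and compound replaced every 24 h; final 24-h conditioned media deproteinized and analysed by UPLC-HRMS against C13 spike-ins. Value is the internal-standard-normalized ORN/CYSS ratio versus 0.1% DMSO.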
# [7] = Tanguay_ZF_120hpf_ActivityScore_legacy: (Legacy) Oregon State University Tanguay Lab 120 Hour Post-fertilization zebrafish Assay Score for Activity (AID 2283742);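 as to AC50: dechorionated Tropical 5D wild-type zebrafish embryos held singly per well; static exposure from 6 hpf until 120 hpf at 28 °C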
# In short: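 Dechorionated Tropical 5D embryos, one per well from 6 hpf, statically exposed to 120 hpf at 28 °C in 0.64% DMSO. Mortality and malformations scored binary by brightfield microscopy; activity score combines 18 endpoints, fitted positively versus DMSO.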
# [8] = target: Luciferin 4-monooxygenase (Photinus pyralis) (UniProt P08659); test: CCTE_Simmons_QuantiLum_inhib_2: CCTE's Firefly Luciferase Inhibition Assay, Simmons Lab (AID 2283767);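 as to AC50: potency for inhibitors that lower luciferase luminescence relative to DMSO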
# In short: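 Luminescence loss relative to DMSO vehicle defines inhibition; detection reagent containing 150 uM D-luciferin and 147 uM dATP (final, pH 7.8) is injected immediately before each read. Enzyme is preincubated with an 8-point titration (5 nM–87.5 uM final) for 30 min at 37C.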
# [9] = read-out: Cytochrome P450 (CYP24A1_1), CYP24A1 (gene 1591); test: LTEA_HepaRG_CYP24A1_1: Life Technologies and Expression Analysis (LTEA) Assay for Cytochrome P450 (CYP24A1_1) using HepaRG (AID 2283671; active = hit-call score of the fitted dose curve at least 0.9, where 1 is the maximum; inactive = score below 0.9); details: mRNA level, 48 h; actives raise or lower the signal
# In short: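 Differentiated human HepaRG cells in serum-free induction medium, exposed 48 h in duplicate to eight half-log concentrations from 100 uM top, 0.5% DMSO. Transcript measured by TaqMan qRT-PCR, normalised to ACTB, GAPDH, POLR2A; bidirectional fitting versus DMSO.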
# [10] = CCTE_Padilla_ZF_144hpf_TERATOSCORE: (Legacy) CCTE's 144 Hour Post-fertilization zebrafish Assay Teratoscore, Padilla Lab (AID 2283679; active = hit-call score of the fitted dose curve at least 0.9, where 1 is the maximum; inactive = score below 0.9;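 as to AC50: zebrafish embryos with chorions exposed by immersion from 6-8 hpf to 5 dpf with daily renewal; teratogenicity score from eye scoring of death hatching and malformations at 144 hpf; higher score means more developmental defects relative to DMSO baseline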)
# In short: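 Larvae scored by eye at 144 hpf for death, hatching and malformations after a day in clean Hanks'. Before that, daily-renewed exposure at 80 uM (0.4% DMSO, 26C) from roughly 6-8 hpf through 5 dpf, 4 embryos per chemical.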
# [11] = CEETOX_H295R_MTT_cell_viability: Viability Assessment in the CeeTox HT-H295R MTT Assay (AID 2283718; active = hit-call score of the fitted dose curve at least 0.9, where 1 is the maximum; inactive = score below 0.9;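 as to AC50: curve fitted both ways so AC50 may mark viability loss or gain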)
# In short: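 Human H295R adrenal cells, prestimulated 48 h with 10 uM forskolin, were exposed 48 h to chemicals in 0.1% DMSO. Viability was measured in the same wells by MTT (0.5 mg/ml, 4 h, 37 C), absorbance 570/650 nm, as percent of controls.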
# [12] = ArunA_CellTiter_hNC: Viability Assessment in the ArunA Biomedical's Oris Neural Crest (hNC) Cell Migration Assay (AID 2283752)
# In short: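 Cell titer was measured with the CellTiter Aqueous One reagent after 72 h of chemical dosing. Cells were H9-derived embryonic neural crest stem cells seeded on Matrigel, 60,000 per well, and given 16 h at 37C beforehand.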
# [13] = ArunA_CellTiter_hNP: Viability Assessment in the ArunA Biomedical's Oris Neural Crest (hNC) Cell Migration Assay (AID 2283753)
# In short: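 H9-derived hNP1 neuroprogenitors, 60,000/well on Matrigel, cultured 16 h, then 72 h chemical exposure in test medium. Cell titer via CellTiter Aqueous One; positive-direction fit vs DMSO.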
# [14] = ArunA_Migration_hNP: ArunA Biomedical's Oris Neuroprogenitor (hNP) Cell Migration Assay (AID 2283754)
# In short: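 Human H9-derived hNP1 neuroprogenitors on Matrigel with LIF/bFGF, plated around seeding stoppers for 16 h at 37C; stoppers removed at start of 72 h chemical exposure. Calcein-AM staining, fluorescence 494/517 nm in detection zone; loss-of-signal vs DMSO; cytochalasin D control.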
# [15] = ArunA_Migration_hNC: ArunA Biomedical's Oris Neural Crest (hNC) Cell Migration Assay (AID 2283755)
# In short: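 Human H9-derived neural crest stem cells, 60,000/well on Matrigel, 16 h at 37C, then 72 h chemical exposure after seeding-stopper removal. Migration into detection zone read as calcein-AM fluorescence (ex494/em517), relative to DMSO.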
# [16] = ArunA_NOG_NucleusCount: ArunA Biomedical's Neurite Outgrowth (NOG) Assay for Nucleus Count (AID 2283756)
# In short: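 Human H9-derived differentiated neurons were exposed for 48 h right after seeding. Hoechst-stained nuclei gated by size and intensity were counted by automated high-content imaging as viable neurons. Loss of signal vs DMSO.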
# [17] = ArunA_NOG_NeuriteLength: ArunA Biomedical's Neurite Outgrowth (NOG) Assay for Neurite Length (AID 2283757)
# In short: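 Differentiated human H9-derived neurons were exposed for 48 h from seeding, then stained with Hoechst and βIII-tubulin. Automated high-content imaging gave total neurite length per valid neuron, counting processes >10 um. Loss of signal was scored versus DMSO.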
# [18] = ArunA_NOG_NeuritesPerNeuron: ArunA Biomedical's Neurite Outgrowth (NOG) Assay for Neurites Per Neuron (AID 2283758)
# In short: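 Differentiated human H9-derived neurons exposed to chemicals for 48 h from seeding, then stained with Hoechst and βIII-tubulin/DyLight 488. Automated imaging counted neurites (processes >10 um) per valid neuron; loss of signal versus DMSO scored.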
# [19] = test system: Thyroperoxidase (TPO), gene 445522; test: CCTE_Simmons_GUA_TPO: CCTE's Guaiacol Assay for Thyroperoxidase (TPO) Inhibition, Simmons Lab (AID 2283750)
# In short: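 Porcine thyroid microsomes (25 ug) in 200mM potassium phosphate, preincubated 30 s at 37C with compound (8 concentrations, 5 nM–87.5 uM) and 35mM guaiacol; 1mM H2O2 starts reaction. Absorbance change at 450nm over first 80 s; loss of signal versus DMSO, three replicates.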
# Luciferin 4-monooxygenase (Photinus pyralis), sequence (P08659 whole entry, looked up): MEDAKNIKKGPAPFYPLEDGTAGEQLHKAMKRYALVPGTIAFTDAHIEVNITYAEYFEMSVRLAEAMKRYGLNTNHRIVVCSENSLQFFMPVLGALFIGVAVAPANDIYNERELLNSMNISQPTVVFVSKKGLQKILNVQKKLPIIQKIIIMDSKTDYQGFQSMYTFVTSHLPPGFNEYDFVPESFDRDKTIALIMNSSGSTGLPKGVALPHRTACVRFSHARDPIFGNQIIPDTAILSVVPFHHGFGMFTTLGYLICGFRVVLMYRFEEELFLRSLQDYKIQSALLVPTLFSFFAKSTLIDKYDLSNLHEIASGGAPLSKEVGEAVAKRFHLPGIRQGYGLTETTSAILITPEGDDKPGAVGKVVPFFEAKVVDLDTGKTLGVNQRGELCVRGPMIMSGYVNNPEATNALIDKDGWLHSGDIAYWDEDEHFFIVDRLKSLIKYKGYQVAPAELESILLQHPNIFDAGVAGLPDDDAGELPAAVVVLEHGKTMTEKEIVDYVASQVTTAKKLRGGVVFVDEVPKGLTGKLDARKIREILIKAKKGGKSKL
smiles,measurement,setting,value
Cc1ccc(N)cc1,AC50,[1],0.0844 µM (active)
same,outcome,[2],inactive
same,outcome,[3],inactive
same,AC50,[4],61.2 µM (active)
same,AC50,[5],23.1 µM (active)
same,AC50,[6],30.4 µM (active)
same,outcome,[7],inactive
same,outcome,[8],inactive
Nc1ccc(Cl)cc1N,AC50,[1],13.1 µM (active)
same,outcome,[2],inactive
same,AC50,[9],30.8 µM (active)
same,AC50,[10],15 µM (active)
same,outcome,[11],inactive
same,AC50,[7],44.8 µM (active)
same,AC50,[8],9.28 µM (active)
Oc1ccc2ccc3cccc4ccc1c2c34,AC50,[1],10.9 µM (active)
same,AC50,[2],10.8 µM (active)
same,AC50,[10],15.2 µM (active)
same,outcome,[4],inactive
same,outcome,[5],inactive
same,outcome,[6],inactive
same,outcome,[11],inactive
same,AC50,[7],47.4 µM (active)
same,AC50,[12],14.7 µM (active)
same,AC50,[13],25.8 µM (active)
same,AC50,[14],50 µM (active)
same,AC50,[15],13.9 µM (active)
same,outcome,[16],inactive
same,outcome,[17],inactive
same,outcome,[18],inactive
same,AC50,[8],48 µM (active)
C[C@]12C=CC3=C4CCC(=O)C=C4CC[C@H]3[C@@H]1CC[C@@H]2O,AC50,[1],7.23 µM (active)
same,AC50,[2],6.42 µM (active)
same,outcome,[9],inactive
same,AC50,[10],31 µM (active)
same,outcome,[11],inactive
same,AC50,[7],118 µM (active)
same,outcome,[8],inactive
c1ccc(NNc2ccccc2)cc1,outcome,[1],inactive
same,AC50,[2],19.1 µM (active)
same,outcome,[7],inactive
same,AC50,[8],20.4 µM (active)
COP(=S)(OC)SCN1C(=O)c2ccccc2C1=O,AC50,[1],12.9 µM (active)
same,AC50,[2],43.8 µM (active)
same,AC50,[10],52.6 µM (active)
same,outcome,[11],inactive
same,outcome,[7],inactive
same,outcome,[19],inactive
Nc1ccc(Cc2ccc(N)cc2)cc1,AC50,[1],0.0776 µM (active)
same,outcome,[2],inactive
same,outcome,[3],inactive
same,AC50,[11],2.04 µM (active)
same,outcome,[7],inactive
same,AC50,[19],0.352 µM (active)
same,outcome,[8],inactive
CCCCC(CC)COC(=O)c1ccc(C(=O)OCC(CC)CCCC)c(C(=O)OCC(CC)CCCC)c1 (stereo unspecified),AC50,[1],12.7 µM (active)
same,outcome,[2],inactive
same,outcome,[7],inactive
same,outcome,[8],inactive
N#CC(Br)(Br)C(N)=O,outcome,[1],inactive
same,outcome,[2],inactive
same,outcome,[3],inactive
same,outcome,[7],inactive
same,outcome,[8],inactive
Cc1ccc(N)c(N)c1,AC50,[1],1.68 µM (active)
same,outcome,[2],inactive
same,outcome,[3],inactive
same,AC50,[10],80.4 µM (active)
same,AC50,[4],18.9 µM (active)
same,AC50,[5],23.4 µM (active)
same,AC50,[6],22.7 µM (active)
same,outcome,[11],inactive
same,outcome,[7],inactive
same,AC50,[8],0.334 µM (active)
Nc1cc(Cl)cc(C(=O)O)c1Cl,AC50,[1],24.2 µM (active)
same,outcome,[2],inactive
same,outcome,[3],inactive
same,outcome,[10],inactive
same,outcome,[7],inactive
same,outcome,[8],inactive
CN(C)c1ccc(C(=O)c2ccc(N(C)C)cc2)cc1,AC50,[1],8.94 µM (active)
same,AC50,[2],43.8 µM (active)
same,AC50,[3],43.3 µM (active)
same,AC50,[10],0.544 µM (active)
same,AC50,[7],32.1 µM (active)
same,AC50,[8],11.6 µM (active)
